This passage reports outcome results from PubChem BioAssay AID2284360 (EPA ToxCast).

Results filed as inconclusive are left out. Calls of active or inactive are those of the source. Rule for the calls: active = hit-call score of the fitted dose curve at least 0.9, where 1 is the maximum; inconclusive = response in the unintended direction; inactive = score below 0.9.

This assay in a line: ATG_M_19_EcoTox2: Attagene TRANS-FACTORIAL EcoTox-2 HepG2 Assay for M19 Transcription Factor (Internal Marker). The method, then: ATG_EcoTox2 is a cell-based, multiplexed assay created by modifying the existing Attagene TRANS-FACTORIAL system to include a panel of nuclear receptors from some or all the following species: human (Homo sapiens), african clawed frog (Xenopus laevis), rainbow trout (Oncorhynchus mykiss), japanese medaka (Oryzias latipes), and zebrafish (Danio rerio). The ECOTOX2-FACTORIAL format uses HepG2, a human liver cell line, with measurements taken at 24 hours after chemical dosing in a 24-well plate. ATG_M_19_EcoTox2 is one of 29 assay components calculated in the ATG_EcoTox2 assay. It is designed to make measurements of mRNA induction, a form of inducible reporter, as detected with fluorescence intensity signals by Reverse transcription polymerase chain reaction (RT-PCR) and Capillary electrophoresis technology.The assay endpoint ATG_M_19_EcoTox2 was analyzed in the positive analysis fitting direction relative to DMSO as the negative control and baseline of activity. Using a type of inducible reporter, measures of mRNA for gain-of-signal activity can be used to understand the background control at the transcription factor-level as they relate to the gene. Furthermore, this assay endpoint can be referred to as a secondary readout, because this assay has produced multiple assay endpoints where this one serves a background control function. […]
Human liver HepG2 cells are transiently transfected with multiple reporter transcription units (MRTUs) in 6-well plates using FuGene 6 reagent (Roche; 3 ml FuGene/1 mg DNA). […] A major difference between the CIS and TRANS system is that in CIS activities of endogenous TFs are measured, whereas the TRANS assay evaluates changes in activities of exogenous, chimeric NR-Gal4 proteins. […] The fragments were purified using Qiaquick PCR columns (Qiagen), analyzed on an ABI 3130xL genetic analyzer (Applied Biosystems) with peak positions identified by using a set of X-rhodamine (ROX)-labeled MapMarker1000 molecular weight standards (BioVentures). […]
Take `CCCCOCN(C(=O)CCl)c1c(CC)cccc1CC`: the molecule was called inactive.

`[Cl][Sn]([c]1ccccc1)([c]1ccccc1)[c]1ccccc1`: the outcome was inactive. Under `O=S(=O)(O)C(F)(F)C(F)(F)C(F)(F)C(F)(F)C(F)(F)C(F)(F)F` stands “inactive”.
